# Pf apPOL inh: Pf-apPOL DNA polymerase inhibition | 210,000 tested, 0.25% active | inhibition, % at 10 µM | Recombinant Pf-apPOL, molecular beacon fluorescence, 1.5 h | AID 1794808
# mHTT CaM bind: disrupts binding of mutant huntingtin to calmodulin | P42858 | AlphaScreen His-mHTT/GST-CaM binding, luminescence | inhibition, % at 15 µM | 190,000 tested, 3.6% active | AID 1671202;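 also: 0% = both proteins with DMSO and 100% = one protein alone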
# An asterisk follows results filed as active; i = inactive; x = no result given; ! = not confirmed by another sample. This is a sample that favours compounds with a hit; in the whole collection about 3.6% have one here. Rule as the data show it: active = inhibition above about 50%; inactive = the rest.
SMILES,Pf apPOL inh,mHTT CaM bind
Nc1ccc(Cl)cc1C(O)c1ccccc1 (stereo unspecified),-6.2,-2.0
COc1ccc(OC)c(NC(=O)c2c(NCc3ccncc3)sc3c2CCCC3)c1,-16.9,70.0*
O=C(Nc1nc(-c2cc3ccccc3oc2=O)cs1)c1ccc(F)cc1,-2.0,-1.0
Cc1ccc2nsnc2c1S(=O)(=O)NCc1ccc(S(N)(=O)=O)cc1,x,-5.6
Cc1ccc(-c2ncc(C(=O)Nc3ccccc3Cl)c(-c3ccncc3)n2)cc1,55.7*,11.1
O=C(NCCc1cccnc1)c1cc2cn(C3CCCC3)cc2s1,5.7,14.5
COC(=O)c1ccc(Oc2c(C)oc3c4c(ccc3c2=O)OCN(Cc2cccnc2)C4)cc1,-0.2,0.0
O=C1C(c2ccc(F)cc2)N(Cc2ccc(F)cc2)C(=O)CN1C1CCCC1 (stereo unspecified),-11.6,14.0
CCc1nc2ccccc2nc1N(C)N=Cc1ccc(Cl)cc1Cl,-7.4,x
Cc1ccc(CN2C(=O)C(=O)c3cc(S(=O)(=O)N4CCOCC4)ccc32)cc1,37.4,89.0*
Cc1ccc(C(=O)O/N=C(\N)c2cccnc2)cc1C,1.5,i
Cc1ccc(/C=C(\C#N)c2nc3ccc(C)cc3[nH]2)cc1,1.0,-12.2
Cn1nc(-c2nc(-c3ccccc3F)no2)c2c1CCN(C(=O)c1cccc(Cl)c1)C2,-2.2,7.4
CCN(CC)C(=O)CSc1nc2n[nH]c(C)c2c(=N)n1-c1ccc(Oc2ccccc2)cc1,-3.2,13.0
Cc1ccc(-c2n[nH]c(=O)c3ccccc23)cc1S(=O)(=O)Nc1ccc(OCC(N)=O)cc1,-3.5,5.0
Cc1ccccc1/C=C1\C(=O)Nc2ccc(F)cc21,-9.8,100.0*
CCc1cc(C2CCCN2Cc2cccc(OC)c2O)on1 (stereo unspecified),-3.0,-4.5
O=C1c2ccccc2C(=O)c2c1oc1c3c(ccc21)OCN(Cc1cccnc1)C3,11.7,94.0*!
COc1ccc(OCc2nc(C(=O)N3CCC(C)CC3)cs2)cc1,-1.9,-4.3
COc1cccc(CN2Cc3cccc4c3[C@H](C=CC4)CC2=O)c1,0.0,100.2*
Nc1nnc(SCC(=O)Nc2ncc(Br)cc2Br)s1,2.6,0.0
Cc1ccc(S(=O)(=O)N2C=Cc3ccccc3C2c2c[nH]c3ccccc23)c(C)c1 (stereo unspecified),11.9,55.0*
CNC(=O)N1CCc2[nH]cnc2C1c1ccncc1 (stereo unspecified),-1.8,-4.7
O=C(CC1CCN(C(=O)C2CCCCC2)CC1)NCCc1c[nH]c2ccc(Cl)cc12,-2.8,100.0*
Cc1ccc(CNC(=O)C2(C)CCCN(C(=O)c3cccc(Cl)c3)C2)cc1 (stereo unspecified),7.4,6.6
SMILES,Pf apPOL inh,mHTT CaM bind
CN1CC=C2C(C#N)=C(N)C(C#N)(C#N)C(c3cccc(Cl)c3)C2C1 (stereo unspecified),-2.7,9.0
Cc1nn(-c2cccc(Cl)c2)c2c1C(c1ccncc1)C(C#N)=C(N)O2 (stereo unspecified),-6.1,17.0
COc1ccc(-c2cn3c(C(=O)NCc4cccs4)csc3n2)cc1,-3.0,10.3
Cc1ccc(C(NC(=O)CC(C)C)c2ccc3cccnc3c2O)cc1 (stereo unspecified),-1.9,34.0
COc1cccc(-c2nc(C3CCN(C(=O)c4cc5ccccc5[nH]4)CC3)no2)c1,-21.7,8.4
C=CCN1C(=Nc2cccnc2)SCC1(O)c1ccccc1 (stereo unspecified),-5.1,12.0
CCC(CC)C(=O)N1CCc2c(c(C(=O)NCc3ccc(Cl)cc3)nn2C)C1,-1.6,71.4*
O=C1C2C3C=CC(O3)C2C(=O)N1c1cc(C(F)(F)F)ccc1Cl (stereo unspecified),-3.4,-4.0
COc1ccc(N2C[C@H](Cc3ccccc3)[C@@H](CC(=O)Nc3ccccc3)C2=O)cc1,-0.5,73.7*
CN(C(=O)Cc1c[nH]c2ccccc12)C(C(=O)Nc1ccc2c(c1)OCO2)c1ccccc1 (stereo unspecified),-3.9,88.0*
Cc1ccc(Cl)cc1NC1=CC(=NS(=O)(=O)c2cccs2)c2ccccc2C1=O,-6.3,79.0*
O=C1C=CC(=NS(=O)(=O)c2ccc(Br)cc2)C=C1,-5.5,24.0
COc1ccc(C2=NC(C)(C)N(CC(=O)Nc3ccc(C)cc3)C2=O)cc1,-4.6,-4.7
Cc1cccc(CN(CC(=O)N2CCN(C)CC2)S(=O)(=O)c2ccc(Cl)cc2)c1,2.1,14.2
OC(COC12CC3CC(CC(C3)C1)C2)CN1CCN(c2ccccc2)CC1 (stereo unspecified),5.8,11.9
CCCN1C(=O)/C(=C\c2nc3ccccc3c(=O)n2-c2ccccc2[N+](=O)[O-])c2ccccc21,-15.9,38.0
COc1ccc(C2=NN(c3nc4ccccc4s3)C(=O)/C2=C\N(C)C)cc1,-1.3,73.0*
CCOCCCNC(=O)c1cc2cc3ccc(OC)cc3nc2o1,0.0,3.0
FC(F)(F)c1ccc2c(c1)Nc1ccccc1S2,11.9,x
Cc1oc(C2CCN(C(=O)Cc3ccsc3)CC2)nc1C(=O)N1CCOCC1,-5.1,5.1
COc1cc(SC)ccc1C(=O)Nc1nc2ccc(S(C)(=O)=O)cc2s1,-0.4,63.0*
Oc1ccccc1C=NC(c1ccccc1O)C(N=Cc1ccccc1O)c1ccccc1O (stereo unspecified),-6.5,x
O=C1c2ccccc2C(=O)N1CN(CCc1ccc(Cl)cc1)CN1C(=O)c2ccccc2C1=O,-2.2,x
COc1ccc(OCC2c3cc(OC)c(OC)cc3CCN2C(=O)c2cccc(OC)c2)cc1 (stereo unspecified),-1.6,4.3
CC1CN(S(=O)(=O)c2ccc3[nH]c4c(c3c2)CCCC4)c2ccccc2O1 (stereo unspecified),-4.0,95.9*
SMILES,Pf apPOL inh,mHTT CaM bind
CCOCCCNC(=O)NCCC1CCN(S(=O)(=O)c2ccc(C)cc2)CC1,-2.1,26.3
Fc1cccc(CN2CCc3nc(Nc4ccc5c(c4)OCO5)ncc3C2)c1,-4.9,18.2
COc1ccc(NC(=O)C2CCc3nc(N4CCC(C)CC4)ncc3C2)cc1F (stereo unspecified),-4.9,3.1
Cc1ccc(Oc2nccnc2N2CCC(C(=O)Nc3cccc(F)c3)CC2)cc1,-6.5,7.6
Cn1c(=O)cc2c3c(c(N4CCCCC4)ccc31)C(=O)c1ccccc1-2,-9.1,55.0*
NC(=O)c1nn2c(C(F)(F)F)cc(-c3ccc(Cl)cc3)nc2c1Cl,0.9,0.0
Cc1cccc(C)c1NC(=O)CONc1ncnc2nonc12,1.3,3.0
Oc1oc(-c2ccc(Cl)cc2)nc1C=Nc1ccc(Br)cn1,-3.7,-3.0
COc1ccc(Nc2nc(Nc3ccc(O)cc3)nc(C)c2[N+](=O)[O-])cc1,-4.1,78.0*
COc1cc(O)c(C(CCN2CCCCC2)c2ccc3c(c2)OCO3)c(OC)c1 (stereo unspecified),-4.9,33.4
COc1cc(/C=C(\C#N)c2nc3ccc(C)cc3[nH]2)cc(OC)c1O,-3.8,58.0*
O=C(Nc1cccc(-c2nc3ccccc3[nH]2)c1)c1ccc(Br)o1,102.4*,25.0
CCSc1nnc(NC(=O)CSc2nnc(-c3ccco3)c(-c3ccco3)n2)s1,3.4,81.0*
Cc1ccc(-c2nc(C(=O)NC3CCCC3)cs2)n1C,-0.4,42.4
Cc1ccc(C(=O)N2CCC(c3nc(-c4ccncc4)n[nH]3)CC2)s1,12.3,11.8
COc1ccc(-c2cc(C(=O)N3CCC(Cc4ccccc4)CC3)no2)cc1,-8.0,-7.0
O=C(NCC(O)c1cccc2ccccc12)C1CC=CCC1 (stereo unspecified),-2.3,3.0
O=C(c1ccccc1Br)N1CCN(c2cccc(Cl)c2)CC1,3.2,64.0*!
O=C(NCCc1ccc(F)cc1)C1CC(=O)N(CCc2c[nH]c3ccc(Cl)cc23)C1 (stereo unspecified),-2.2,8.4
O=[N+]([O-])c1cc2c(cc1C=Nc1ccc(I)cc1)OCO2,-1.8,64.0*

# Assay outcomes: PubChem, University of Kansas High Throughput Screening Laboratory
